# Reference: PubChem BioAssay
# Where “and” joins values, the source holds several entries; their conditions need not be identical. Equal entries are not always repeated. Records with an inconclusive call do not appear. Calls of active or inactive are those of the source.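 The calls were made as follows, unless noted: active = compounds whose cell count with miR-34 switched on is under 0.7 times the count with it off; inactive = the rest.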
# Key:
# [1] = compounds altering viability of human ES cells (AID 493140; call rule not given here;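 also: cells exposed to compounds for four days before counting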); conditions: human embryonic stem cell survival screen; stronger effect = higher value
# [2] = viability loss with induced miR-34 in A549 – imaging, A549 dox-inducible miR-34, nuclei and caspase counts, primary screen (AID 1347080); conditions: A549 miR-34 inducible, Hoechst nuclei count, 48 h
# [3] = molecular target: ATP-dependent translocase ABCB1 (Homo sapiens) (UniProt P08183); test: P-glycoprotein substrate transport blockade – cell-based (AID 377; in the data active = fluorescence slope change above about 50%); conditions: MDR1-expressing cells, fluorescent substrate accumulation slope; stronger effect = higher value; concentration not given here
# Sequence of ATP-dependent translocase ABCB1 (Homo sapiens) (P08183 whole entry, looked up): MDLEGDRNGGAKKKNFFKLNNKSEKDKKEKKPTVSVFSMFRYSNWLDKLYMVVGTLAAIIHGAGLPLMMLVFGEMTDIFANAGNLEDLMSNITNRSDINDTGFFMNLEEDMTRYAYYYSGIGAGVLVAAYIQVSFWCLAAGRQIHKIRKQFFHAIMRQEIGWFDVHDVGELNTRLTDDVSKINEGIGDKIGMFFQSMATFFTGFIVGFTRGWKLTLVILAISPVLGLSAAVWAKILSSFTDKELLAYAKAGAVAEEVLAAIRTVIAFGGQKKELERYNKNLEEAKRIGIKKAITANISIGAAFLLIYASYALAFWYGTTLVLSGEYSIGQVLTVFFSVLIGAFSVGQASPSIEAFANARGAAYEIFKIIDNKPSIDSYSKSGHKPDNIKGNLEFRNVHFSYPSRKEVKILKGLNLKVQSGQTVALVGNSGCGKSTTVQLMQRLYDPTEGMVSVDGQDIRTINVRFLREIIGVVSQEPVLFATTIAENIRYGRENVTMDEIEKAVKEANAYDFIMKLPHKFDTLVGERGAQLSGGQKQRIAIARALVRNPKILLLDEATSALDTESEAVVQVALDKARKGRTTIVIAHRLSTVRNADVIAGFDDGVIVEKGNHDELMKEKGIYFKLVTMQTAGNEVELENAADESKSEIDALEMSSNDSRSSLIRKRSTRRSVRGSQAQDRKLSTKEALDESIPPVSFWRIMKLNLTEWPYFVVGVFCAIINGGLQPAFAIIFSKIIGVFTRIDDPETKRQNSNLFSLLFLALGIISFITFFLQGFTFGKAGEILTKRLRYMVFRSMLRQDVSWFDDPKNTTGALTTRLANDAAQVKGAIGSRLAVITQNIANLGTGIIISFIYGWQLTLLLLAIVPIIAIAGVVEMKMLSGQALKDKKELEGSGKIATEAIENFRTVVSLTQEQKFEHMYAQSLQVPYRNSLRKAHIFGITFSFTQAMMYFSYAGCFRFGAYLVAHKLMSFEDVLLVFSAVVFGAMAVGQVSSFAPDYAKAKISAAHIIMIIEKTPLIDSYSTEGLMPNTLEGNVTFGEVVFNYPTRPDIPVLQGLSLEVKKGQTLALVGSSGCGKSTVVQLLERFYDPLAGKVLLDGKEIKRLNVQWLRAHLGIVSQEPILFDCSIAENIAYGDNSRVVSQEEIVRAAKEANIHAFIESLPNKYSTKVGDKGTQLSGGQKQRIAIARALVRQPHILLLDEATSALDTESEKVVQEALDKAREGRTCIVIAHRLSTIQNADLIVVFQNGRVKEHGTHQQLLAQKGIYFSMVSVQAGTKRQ
# [4] = P. berghei load reduction in hepatocytes – cell-based, HepG2, luciferase luminescence, HepG2 viability, primary screen (AID 624349; in the data active = parasite load remaining mostly below about 12%, no sharp cut-off; inactive = mostly above about 10%;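 also: 100% = mean of DMSO negative control wells on the same plate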); conditions: P. berghei liver stage in HepG2, luciferase luminescence, concentration not given here; parasite load remaining: stronger effect = lower value; viability: measured here: HepG2 viability without parasites
# [5] = stronger effect = lower value, cell number ratio, induced over uninduced
# [6] = measured here: relative caspase fold change +Dox/-Dox
# [7] = measured here: total cells with miR-34 induction, stronger effect = lower value
# [8] = measured here: total cells without miR-34 induction
Compound,survival [1],"fold change [2, 5]","fold change [2, 6]","cell count [2, 7]","cell count [2, 8]",fluorescence slope change [3],parasite load remaining [4],viability [4]
CCCCC[C@H](O)/C=C/[C@H]1OC(O)C[C@H](O)[C@@H]1C/C=C\CCCC(=O)O (stereo not given in full),96.2 (inactive),0.852 (inactive),1.59,5370,6300,–,–,–
C[N+]1(C)C[C@@H](O)C[C@H]1C(=O)[O-],7 (inactive),0.868 (inactive),1.07,8350,9610,28.3% (inactive),117% (inactive),106%
CCCCCCCCCCCCCCCCOC[C@H](COP(=O)([O-])OCC[N+](C)(C)C)OC(=O)NC,80.6 (inactive),0.941 (inactive) and 0.889 (inactive),1.15 and 1.06,5360 and 4990,5690 and 5620,–,–,–
CCCCC(C)(O)C/C=C/[C@H]1[C@H](O)CC(=O)[C@@H]1CCCCCCC(=O)O (stereo not given in full),92.9 (inactive),0.933 (inactive) and 0.881 (inactive),1.28 and 1.98,6180 and 5400,6620 and 6130,–,–,–
CCCCCC(=O)CC[C@@H]1[C@@H](C/C=C\CCCC(=O)O)[C@@H](O)C[C@H]1O,82.4 (inactive),0.925 (inactive),1.4,5510,5950,–,–,–
CCCCCCCCCCCCCCCCCCOC[C@@H](O)COP(=O)([O-])OCC[N+](C)(C)C,71.2 (inactive),0.968 (inactive),0.597,5980,6180,–,–,–
CO[C@@H]1[C@@H](OC(N)=O)[C@@H](O)C(Oc2ccc3c(O)c(NC(=O)c4ccc(O)c(CC=C(C)C)c4)c(=O)oc3c2C)OC1(C)C (stereo not given in full),–,0.855 (inactive),1.4,9430,11000,82.3% (active),78.5% (inactive),90.9%
COc1c(O)cc2c(c1O)C1OC(CO)C(O)C(O)C1OC2=O (stereo not given),2.17 (inactive),0.91 (inactive),1.19,9380,10300,18.9% (inactive),89.5% (inactive),106%
O=C1C=CC(=O)c2c1ccc1c2ccc2ccccc21,5.83 (inactive),0.87 (inactive),1.13,7950,9140,25.9% (inactive),14.2% (inactive) and 61.1% (inactive),64.9% and 72.9%
O=C(O)CCC/C=C\C[C@@H]1[C@@H](/C=C/[C@@H](O)COc2cccc(C(F)(F)F)c2)[C@H](O)C[C@@H]1O,118 (inactive),0.964 (inactive) and 1.06 (inactive),2.48 and 1.05,5470 and 6950,5680 and 6530,–,–,–
Cc1n[nH]c(=O)[nH]c1=O,3.58 (inactive),0.871 (inactive),1.41,8710,10000,50.5% (active),54.2% (inactive) and 83.7% (inactive),111% and 75.4%
CCCCC/C=C\C[C@@H](O)/C=C/C=C\C/C=C\CCCC(=O)O,89.3 (inactive),0.841 (inactive),1.54,4740,5630,–,–,–
CCCCCCCCCCCCCCC[C@@H](O)[C@H](CO)NC(C)=O,81.5 (inactive),1.08 (inactive),1,5490,5090,–,–,–
CC/C=C\C/C=C\C/C=C\C/C=C\C/C=C\C/C=C\CCC(=O)O[C@H](COCCCCCCCCCCCCCCCC)COP(=O)([O-])OCC[N+](C)(C)C,68.5 (inactive),1.06 (inactive),1.37,5710,5380,–,–,–
COc1ccc2c(OC)c3ccoc3nc2c1OC,3.67 (inactive),0.86 (inactive),1.16,8660,10100,16.3% (inactive),157% (inactive),95.8%
CCCCC[C@H](O)/C=C/[C@@H]1[C@@H](C/C=C\CCCC(=O)O)[C@H]2CO[C@@H]1C2,104 (inactive),0.992 (inactive),1.22,5990,6040,–,–,–
CCCCC[C@H](O)/C=C/[C@@H]1[C@@H](C/C=C\CCCC(=O)O)[C@@H](O)C[C@@H]1O,97.2 (inactive),0.891 (inactive) and 0.917 (inactive),1.22 and 1.29,5840 and 5720,6560 and 6230,–,–,–
c1ccc2c(c1)CCCc1cc(NCCN3CCOCC3)nnc1-2,2.75 (inactive),0.801 (inactive),2.12,7290,9100,77.5% (active),74.6% (inactive) and 80.6% (inactive),105% and 79%
CCCCC[C@H](O)/C=C/[C@@H]1[C@H]2C/C(=C/CCCC(=O)O)C[C@H]2C[C@H]1O,59.9 (inactive),0.942 (inactive),1.29,5920,6280,–,–,–
